Results filed as inconclusive are left out. Activity calls are given as the source filed them. Calls follow the shape of the dose curve; as a rule, active = well fitted inhibition curve with a large enough effect; inconclusive = small, poorly fitted or top-dose-only effect; inactive = flat fitted curve, though single readings scatter.

Common to all, as to experiment: qHTS profiling for inhibitors of Plasmodium falciparum proliferation (AID 504749); also: nearly all actives have a fitted effect of over 60% in size
Conditions in all cases: P. falciparum in erythrocytes, SYBR Green DNA, 72 h; series mostly up to 28.7 µM
On the technique in general: In qHTS, concentration-response curves come from the screen itself.

Experiment [1] deals with CP237. The gist of the method:
(§1)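 Three-day growth assay of blood-stage parasites in erythrocytes (0.3% parasitemia, 2.5% hematocrit) at 37 C, 5% CO2, quantified by SYBR Green DNA staining after overnight detergent lysis.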

For experiment [2], the system named is CP238. The gist of the method:
as §1

Experiment [3] relates to CP247. An outline of the steps:
as §1

The subject of experiment [4] is CP250. The gist of the method:
as §1

The test system of experiment [5] is CP252. An outline of the steps:
as §1

Experiment [6] relates to CP256. An outline of the steps: as §1
The test system of experiment [7] is CP260. The gist of the method:
as §1

The test system of experiment [8] is CP262. The gist of the method:
as §1

Experiment [9] concerns CP266. The gist of the method: as §1
Experiment [10] deals with CP269. An outline of the steps:
as §1

Experiment [11] has as its system CP286. The gist of the method: as §1
Experiment [12] relates to CP291. The gist of the method:
as §1

Experiment [13] relates to CP315. An outline of the steps:
as §1

Experiment [14] deals with CP329. The gist of the method: as §1
The subject of experiment [15] is CP265. An outline of the steps: as §1
Experiment [16] concerns CP268. An outline of the steps:
as §1

Experiment [17] has as its system CP297. An outline of the steps:
as §1

The subject of experiment [18] is CP305. An outline of the steps:
as §1

In experiment [19] the test system is CP325. An outline of the steps: as §1
In experiment [20] the test system is CP335. The gist of the method:
as §1
Potency is read from the fitted curve at half-maximal effect.

Regarding `CCCN1CCCC[C@H]1C(=O)Nc1c(C)cccc1C`, the Potency in experiment [1] was 6.31 µM (active). Besides, the Potency entry in experiment [2], in [3], in [4], in [5], in [6] and in [7] was “inactive” throughout. Further, the Potency result in experiment [8], in experiment [9], in experiment [10], in experiment [11], in experiment [12] and in experiment [13] was “inactive” throughout. Further, the Potency result in [14] is “inactive”.

On to `CC(C)(C)CC(C)(C)c1ccc(OCCOCC[N+](C)(C)Cc2ccccc2)cc1`, for which the Potency is 2.51 µM (active) in experiment [1]; 4.47 µM (active) in experiment [2]; 3.98 µM (active) in [3]; 4.47 µM (active) in experiment [4]; 5.01 µM (active) in [5]; 4.47 µM (active) in experiment [6]. Further, the Potency is 1.41 µM (active) in experiment [7]; 4.47 µM (active) in experiment [15]; 4.26 µM (active) in experiment [9]; 4.26 µM (active) in experiment [16]; 3.79 µM (active) in experiment [10]; 2.24 µM (active) in experiment [11]. In addition, the Potency in [12] is 4.78 µM (active); in experiment [17] it was 4.26 µM (active); in [18], 4.78 µM (active); in experiment [13], 4.78 µM (active); in experiment [19], 4.78 µM (active); in experiment [14] it was 4.78 µM (active). The Potency in experiment [20] is 1.51 µM (active).

In the case of `C[C@@H](CN(C)C)CN1c2ccccc2Sc2ccccc21`, the Potency result in experiment [1], in [2], in experiment [3], in [4], in experiment [5] and in experiment [6] was “inactive” each time. Also, the Potency entry in experiment [7], in experiment [8], in [15], in [9], in experiment [11] and in [12] was “inactive” each time. Besides, the Potency entry in experiment [17], in experiment [18], in experiment [13], in experiment [19] and in experiment [20] was “inactive” each time.

For `CC(O)(P(=O)(O)O)P(=O)(O)O`, the Potency result in experiment [1], in experiment [2], in [3], in experiment [4], in [5] and in experiment [6] was “inactive” throughout. For the same compound, the Potency result in experiment [7], in experiment [8], in experiment [15], in experiment [9], in [10] and in experiment [11] was “inactive” throughout. Moreover, the Potency result in experiment [13], in experiment [14] and in [20] was “inactive” throughout.

With `O=S1(=O)c2cccc3cccc(c23)N1CCCN1CCN(c2ccc(F)cc2)CC1`, the Potency entry in experiment [1], in [2], in [3], in [4], in experiment [5] and in experiment [6] was “inactive” each time. Further, the Potency entry in [7], in experiment [8], in experiment [15], in [9], in experiment [16] and in [10] was “inactive” throughout. Also, the Potency entry in experiment [11], in experiment [17], in experiment [18], in experiment [13], in [19] and in experiment [14] was “inactive” in each case. Further, in experiment [20], the Potency result was “inactive”.

In the case of `CCCCCCC[N+](CC)(CC)CCCCc1ccc(Cl)cc1`, the Potency is 2.82 µM (active) in experiment [1]; 2.51 µM (active) in experiment [2]; 2.51 µM (active) in [3]; 3.16 µM (active) in experiment [4]; 2.51 µM (active) in experiment [5]; 2.24 µM (active) in experiment [6]. For the same compound, the Potency in [7] is 2.24 µM (active); in experiment [15] it was 2.82 µM (active); in experiment [9] it was 2.56 µM (active); in experiment [16], 2.56 µM (active); in [10] it was 1.61 µM (active); in experiment [11] it was 1.12 µM (active). Moreover, the Potency in experiment [12] was 1.81 µM (active); in [17], 2.03 µM (active); in experiment [18], 0.572 µM (active); in experiment [13], 2.28 µM (active); in [19], 2.28 µM (active); in experiment [14], 1.81 µM (active). In addition, the Potency in experiment [20] is 1.81 µM (active).

Regarding `c1ccc(OCc2ccc(CCCN3CCOCC3)cc2)cc1`, the Potency result in experiment [1], in [2], in [3], in [4], in experiment [5] and in [6] was “inactive” in each case. The Potency result in experiment [7], in experiment [8], in experiment [9], in experiment [16], in experiment [10] and in experiment [11] was “inactive” throughout. In addition, the Potency entry in [12], in experiment [17], in experiment [18], in [13], in [19] and in [14] was “inactive” in each case. The Potency entry in experiment [20] was “inactive”.

For `CN1CCC[C@@H]1c1cccnc1`, the Potency result in [1], in experiment [2], in experiment [3], in experiment [4], in experiment [5] and in [6] was “inactive” in each case. The Potency entry in [7], in experiment [15], in experiment [9], in experiment [16], in experiment [10] and in experiment [11] was “inactive” each time. The Potency result in [12], in experiment [17], in [18], in experiment [13], in [19] and in experiment [14] was “inactive” in each case. For the same compound, the Potency result in experiment [20] is “inactive”.

Take `COc1ccc(/C=C/C(=O)c2ccc(OC)cc2OC)cc1`: the Potency was 11.2 µM (active) in experiment [1]; 11.2 µM (active) in experiment [2]; 4.47 µM (active) in experiment [3]; 5.62 µM (active) in [4]; 5.01 µM (active) in [5]; 2.24 µM (active) in experiment [6]. For the same compound, the Potency in experiment [7] is 8.91 µM (active); in [8] it was 5.36 µM (active); in experiment [15], 5.01 µM (active); in experiment [9], 7.57 µM (active); in [16], 13.5 µM (active); in experiment [10] it was 9.53 µM (active). Further, the Potency in experiment [11] was 10 µM (active); in [12] it was 8.49 µM (active); in [17] it was 8.49 µM (active); in [18], 6.01 µM (active); in experiment [19], 12 µM (active); in experiment [20] it was 6.75 µM (active).

Take `NC(=NCCCCCCN=C(N)/N=C(\N)Nc1ccc(Cl)cc1)/N=C(\N)Nc1ccc(Cl)cc1`: the Potency in experiment [1] was 0.891 µM (active); in experiment [2] it was 2.24 µM (active); in experiment [3], 2.24 µM (active); in [4], 2.24 µM (active); in experiment [5] it was 2 µM (active); in [6], 1.41 µM (active). Further, the Potency was 1 µM (active) in experiment [7]; 1.51 µM (active) in [8]; 3.79 µM (active) in experiment [9]; 1.51 µM (active) in [16]; 1.2 µM (active) in experiment [10]; 0.398 µM (active) in experiment [11]. Moreover, the Potency in experiment [12] was 1.35 µM (active); in [17], 2.13 µM (active); in experiment [18], 1.2 µM (active); in [13], 1.07 µM (active); in experiment [19], 1.9 µM (active); in experiment [14], 1.69 µM (active). In experiment [20], the Potency was 1.69 µM (active).

Take `CCOC(=O)c1cccc(N)c1`: the Potency entry in [1], in [2], in experiment [3], in experiment [4], in experiment [5] and in experiment [6] was “inactive” each time. Besides, the Potency result in experiment [7], in experiment [8], in [15], in [11] and in experiment [20] was “inactive” throughout. The Potency in [17] is 15.1 µM (active).

Turning to `Cc1cc(N)c2cc(NC(=O)Nc3ccc4nc(C)cc(N)c4c3)ccc2n1`, the Potency is 5.01 µM (active) in experiment [1]; 12.6 µM (active) in experiment [2]; 12.6 µM (active) in experiment [3]; 11.2 µM (active) in experiment [4]; 1.78 µM (active) in experiment [6]; 5.62 µM (active) in experiment [7]. For the same compound, the Potency was 4.78 µM (active) in [8]; 7.08 µM (active) in experiment [15]; 2.39 µM (active) in experiment [10]; 4.47 µM (active) in experiment [11]; 4.26 µM (active) in experiment [12]; 4.78 µM (active) in experiment [17]. In addition, the Potency in experiment [18] was 3.79 µM (active); in experiment [13], 7.57 µM (active); in experiment [14], 1.69 µM (active); in [20], 7.57 µM (active). The Potency result in experiment [5] is “inactive”.

In the case of `CC(C)COC(=O)c1ccc(N)cc1`, the Potency result in experiment [1], in experiment [2], in experiment [3], in experiment [4], in experiment [5] and in experiment [6] was “inactive” throughout. Further, the Potency entry in experiment [7], in experiment [8], in [15], in [9], in experiment [16] and in experiment [11] was “inactive” each time. The Potency entry in experiment [17], in [18], in experiment [13] and in experiment [20] was “inactive” each time.

For the origin of these results see PubChem BioAssay (NCATS).
